The list shows a part of the results. Values without a mark were called inactive. Active and inactive are the calls of the source.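 Rule for the calls: active = inhibition averaging 50% or more, tested at 20 µM; inactive = the rest.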
These molecules were tested on diaphorase (Clostridium kluyveri) (assay: diaphorase inhibitors and chemical oxidizers, confirmation, counter-screen for P. falciparum G6PD inhibitor project, biochemical, fluorescence intensity, 30 µM NADPH (AID 504863;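 note: 0% = DMSO with enzyme and 100% = DMSO wells lacking diaphorase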)). Settings: Diaphorase/resazurin coupled assay, resorufin fluorescence, at 20 µM, active compounds read high.

Row | SMILES | inhibition
1 | O=C1C=CC(=O)N1c1ccc(N2CCCCC2)cc1 | -16.6%
2 | CCOC(=O)C1=C(c2ccc(OC)cc2)C(=O)c2ccccc2C1=O | 85.7% (active)
3 | CC(C)(C)NC(=O)COc1ccc(CNc2ccc3[nH]c(=O)[nH]c3c2)cc1 | 12.2%
4 | CCN(CC)c1ccc2oc(=O)c(C)nc2c1 | 62.5% (active)
5 | Cc1cccc(C(=O)Nc2nnc(S(=O)(=O)N3CCCCCC3)s2)c1 | 36.1%
6 | C=CCc1ccccc1OCC(=O)N/N=C/c1ccccc1OCC | 43.5%
7 | COc1cccc(C(=O)Nc2nnc(S(=O)(=O)N3CCOCC3)s2)c1 | 54.9% (active)
8 | COc1c(O)ccc2c1CN1CCc3cc4c(cc3C1C2)OCO4 (stereo unspecified) | 8.58%
9 | CCSc1nnc(NC(=O)c2ccc(C)cc2)s1 | 56.5% (active)
10 | Cc1ccnc(-n2sc3ccccc3c2=O)n1 | -26.9%
11 | CCN1CCCC1CNC(=O)c1ccc2c(c1)NC(=O)/C(=C\c1ccccc1F)S2 (stereo unspecified) | -9.58%
12 | Cn1c(-c2sccc2OCc2cccc(C(F)(F)F)c2)n[nH]c1=S | 10.1%
13 | O=C(Nc1nc(-c2ccncc2)cs1)C1COc2ccccc2O1 (stereo unspecified) | -24.7%
14 | O=[N+]([O-])c1c(NCCO)cc(Sc2nc3ccccc3s2)c2nonc12 | 0.96%
15 | COc1ccc(CCn2c(NN=C3CCCC3)nc3c2c(=O)[nH]c(=O)n3C)cc1 | -4.07%
16 | Cc1ccc(/C=C/C(=O)Nc2ccc([N+](=O)[O-])c(NC(=O)/C=C/c3ccc(C)o3)c2)o1 | -7.03%

Row | SMILES | inhibition
17 | COc1cccc(C(=O)Nc2nnc(S(=O)(=O)N3CCCCC3)s2)c1 | 57% (active)
18 | Cc1ccc(NC(=O)Cn2sc3ccccc3c2=O)cc1 | 11.3%
19 | O=C(NC1=CC(=O)c2ccccc2C1=O)c1ccccc1 | 60.6% (active)
20 | O=C(CN1CCN(c2ccc(O)cc2)CC1)Nc1cc(S(=O)(=O)N2CCOCC2)ccc1Cl | 7.17%
21 | COc1ccc(OCc2nnc3n2N=C(c2ccccc2)C(CC(=O)O)S3)cc1 (stereo unspecified) | 1.64%
22 | COc1ccc2c(c1)c(=Cc1ccc(N(C)C)cc1)c1cc(-c3ccccc3)[n+](C)n12 | 15.6%
23 | c1ccc(-c2cn3c(n2)CCc2ccc4cccnc4c2-3)cc1 | 45%
24 | OCCN1CCN(C(=S)c2ccc(-c3ccccc3)cc2)CC1 | 2.65%
25 | O=c1[nH]c2ccccc2n2c(-c3ccccc3)nnc12 | 15.9%
26 | O=C(Nc1nnc(S(=O)(=O)N2CCOCC2)s1)c1cccc(Br)c1 | 48.1%
27 | COc1ccc(CC(=O)NCC(=O)N/N=C/c2cc(Br)ccc2OC)cc1 | 70.8% (active)
28 | CCOc1ccccc1/C=N/NC(=O)CNC(=O)COc1ccccc1 | 88.1% (active)
29 | O=C1/C(=C\c2ccc([N+](=O)[O-])cc2)CS(=O)(=O)C/C1=C/c1ccc([N+](=O)[O-])cc1 | -12.8%
30 | COc1cccc(C(=O)Nc2nnc(S(=O)(=O)N(C)c3ccccc3)s2)c1 | 56.8% (active)
31 | O=C(Nc1nnc(S(=O)(=O)N2CCCCCC2)s1)c1cccc(Br)c1 | 41.6%

Source: PubChem BioAssay AID504863 (Sanford-Burnham Center for Chemical Genomics, 2011)
